Test results: PubChem BioAssay (NCATS)
Inconclusive results are not listed. Entries that show only a call come without a potency. A number with no mark means an inactive call. Activity calls are given as the source filed them. Calls come from the whole dose curve; as a rule, active = well fitted cell-killing curve with a large enough effect; inconclusive = small, poorly fitted or top-dose-only effect, or effect the other way; inactive = flat fitted curve, though single readings scatter.

Each molecule was assayed on HeLa (assay: Primary qHTS to identify gynecologic anti-cancer compounds using libraries of approved drugs and bioactive compounds (AID 1345084; note: nearly all actives have a fitted effect of over 55% in size)). Details: Gynecologic cancer cell panel viability, ATPlite luminescence, 48 h; series mostly up to 57.5 µM.
Outline: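 Cytotoxicity screen measuring ATP content by luciferase luminescence. Each compound is applied at five concentrations for 48 h at 37 C with 5% CO2.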
Potency is the fitted concentration of half-maximal effect.

| SMILES | activity change, negative = cytotoxicity | Potency |
| --- | --- | --- |
| CC(=O)O[C@H]1CC(C)(C)CC2[C@]13CO[C@@]21CCC2[C@@]4(C)CC[C@H](O[C@@H]5OC[C@H](O[C@@H]6O[C@H](CO)[C@@H](O)[C@H](O)[C@H]6O[C@@H]6OC[C@@H](O)[C@H](O)[C@H]6O)[C@H](O)[C@H]5O[C@@H]5O[C@H](CO)[C@@H](O)[C@H](O)[C@H]5O)[C@@](C)(CO)C4CC[C@@]2(C)[C@]1(C)C[C@H]3O (some centres undefined) | -3.76% [at 11.6 µM] | – |
| CC(=O)CC(=O)Nc1ccc(Cl)c(C(F)(F)F)c1 | – | inactive |
| CCCOc1ccc(CCc2nc3cc(-c4c(C)noc4C)ccc3n2CCN2CCOCC2)cc1 | – | inactive |
| CC(NC(=O)Cc1cc(F)cc(F)c1)C(=O)NC1C(=O)N(C)c2ccccc2-c2ccccc21 (centres undefined) | – | inactive |
| N#Cc1ccc(COc2ccc(-c3cccc4nc(NC(=O)C5CC5)nn34)cc2)cn1 | – | inactive |
| Nc1ncnc2c1c(-c1ccc(Oc3ccccc3)cc1)nn2[C@@H]1CCCNC1 | – | inactive |
| C=C1C(=O)O[C@@H]2[C@H]3C(C)=CC(=O)C3=C(C)[C@@H](OC(=O)/C(C)=C\C)[C@H](O)[C@@H]12 | – | inactive |
| C=C1C(=O)O[C@H]2CC(=C)[C@H]3CC[C@@](C)(O)[C@@H]3CC12 (some centres undefined) | – | inactive |
| C=C(C)[C@@H]1CC=C(COC(=O)NC(=O)c2ncn3c(=O)n(C)nnc23)CC1 | – | 31.6 µM (active) |
| CC1(C)CN(C(=O)c2ccc(-c3cccc4nc(NC(=O)C5CC5)nn34)cc2)C1 | – | inactive |
| CCN(CC)C(=O)c1ccc(Nc2nc(OCC3CCCCC3)c3[nH]cnc3n2)cc1 | – | 28.2 µM (active) |
| C=C1C(=O)OC2/C=C(\C)CC/C=C(\C)CC(OC(C)=O)C12 (centres undefined) | – | inactive |
| CCC(C)C(=O)OC1C(C)C2(O)C(C=C(CO)CC3(O)C(=O)C(C)=CC32)C2C(C)(C)C12OC(=O)C(C)C (centres undefined) | – | inactive |
| CCC(C)(OC(C)=O)C(=O)O[C@H]1[C@H](OC(C)=O)[C@]2(CO)[C@H](O)[C@H](O)[C@]3(C)C(=CCC4[C@@]5(C)CC[C@H](O[C@@H]6O[C@H](C(=O)O)[C@@H](O)[C@H](O[C@@H]7OC[C@H](O)[C@H](O[C@@H]8OC[C@H](O)[C@H](O)[C@H]8O)[C@H]7O)[C@H]6O[C@@H]6O[C@H](CO)[C@@H](O)[C@H](O)[C@H]6O)C(C)(C)C5CC[C@]43C)[C@@H]2CC1(C)C (some centres undefined) | -8.59% [at 6.55 µM] | – |
| CCOC(=O)c1csc(Nc2ccc(Cl)cc2)n1 | – | inactive |
| FC(F)(F)c1ccccc1-c1cc(C(F)(F)F)c2nc(C3=NOC4(CCCCC4)C3)[nH]c2c1 | – | inactive |
| Cc1ccc(-c2c(C(=O)CCl)n(CCCO)c3ncnc(N)c23)cc1 | – | inactive |
| CCn1c(=O)c(-c2ccc(-c3cncs3)cc2Cl)cc2cnc(Nc3ccc(N4CCN(C)CC4)cc3)nc21 | – | inactive |
| Cc1ccc(-c2ncccn2)c(C(=O)N2C[C@H](COc3ccc(F)cn3)CC[C@H]2C)c1 | – | inactive |
| COc1cc2ncnc(Oc3ccc(CC(=O)Nc4cnn(C(C)C)c4)cc3)c2cc1OC | – | inactive |
| O=C(Nc1ccnc(NC(=O)C2CC2)c1)c1c(Cl)cccc1Cl | – | 17.8 µM (active) |
| CC(C)(O)C1Cc2c(ccc(C(=O)CCc3ccccc3)c2O)O1 (centres undefined) | – | 10 µM (active) |
| CC(CCC1(O)OC2CC3C4CC=C5CC(O[C@@H]6O[C@H](CO)[C@@H](O[C@@H]7O[C@@H](C)[C@H](O)[C@@H](O)[C@H]7O)[C@H](O)[C@H]6O[C@@H]6O[C@@H](C)[C@H](O)[C@@H](O)[C@H]6O)CCC5(C)C4CCC3(C)C2C1C)CO[C@@H]1O[C@H](CO)[C@@H](O)[C@H](O)[C@H]1O (some centres undefined) | -7.05% [at 11.6 µM] | – |
| CC(C)NC(=O)N1CC[C@H](N=C2Nc3cc(F)ccc3N(CC(F)F)c3ccc(Cl)cc32)C1 | -4.91% [at 11.6 µM] | – |
| O=C(Nc1nnc(-c2ccc3c(c2)OCCO3)o1)C1CCCCC1 | – | inactive |
| CC(C)c1cccc(C(C)C)c1NC(=O)Nc1ccc(Sc2ccc([N+](=O)[O-])cc2)cc1 | – | inactive |
| CC(C)(C)[C@H](NC(=O)c1ccc(N)c(Cl)c1)C(=O)N1CCC[C@H]1C(=O)N[C@H](C#N)CC(=O)O | – | inactive |
| O=c1cc(N2CCOCC2)nc2c3ccccc3ccn12 | – | inactive |
| CC(=O)O[C@H]1CC[C@]2(C)[C@H]3CC[C@]4(C)Oc5oc(C)cc(=O)c5C[C@H]4[C@]3(C)CC[C@H]2C1(C)C | – | inactive |
